Screening data deposited in PubChem BioAssay by Broad Institute.
PD-1 reverse act – reversal of PD-1 mediated T-cell inhibition; 29,000 tested, under 10 active; primary human CD4 T cells, PD-L1 beads, CellTiter-Glo 96 h; activation, % (no concentration beside the values); call rule not given here;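 further: 0% = median vehicle wells and 100% = positive control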
YB-1 expr inh – YB-1 expression inhibition; actives 0.37% (n = 30,000); AID 434959; U2OS, qRT-PCR YB-1 vs CDIP delta delta Cp, 16 h; active compounds read high; zero = DMSO, each unit about twofold; delta delta Cp (YB-1 minus CDIP) (concentration not given with the values);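 active means delta delta Cp rounded down to an integer at or above 3, about 3 SD of DMSO wells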;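 further: higher means less YB-1 transcript or more CDIP transcript relative to DMSO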
ROS inducer – inducers of reactive oxygen species in cancer cells. actives 2% (n = 46,000). ROS induction (% of piperlongumine), % at 10 µM. U2OS ROS induction, H2DCF-DA fluorescence; in the data active means ROS induction above about 79%, passing the limit was not always enough;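 further: 0% = DMSO vehicle median and 100% = reference compound median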
NOMO-1 viab – STK33 inhibitor candidate reducing NOMO-1 cell viability; NOMO-1 AML viability, CellTiter-Glo luminescence, 72 h; inhibition, % (test concentration not listed); actives 7.5% (n = 37,000); in the data active means inhibition above about 80%
The depositor's hits bear a star; ? = inconclusive; nt = not tested or not shown. The entries come from a sample that favours hits as a whole.

SMILES	PD-1 reverse act	YB-1 expr inh	ROS inducer	NOMO-1 viab
Cc1c(C)c(C)c(CSc2ccccc2N)c(C)c1C	-2	-1	0	91*
Cc1cc(C(=O)CSc2nnc3ccccn23)c(C)n1Cc1ccccc1	nt	nt	nt	17
COc1cccc(C(=O)N2CCCCCC2)c1	nt	nt	-9	nt
C[C@H]1CN([C@@H](C)CO)C(=O)c2cccc(NC(=O)Nc3ccc(F)cc3)c2O[C@@H]1CN(C)Cc1ccc2c(c1)OCO2	-2	-0.11	16	72
COc1ccc(N=c2cc(-c3ccc(OC)cc3)oc3ccc(O)cc23)cc1	nt	nt	193*	nt
C[C@H]1CN([C@@H](C)CO)C(=O)c2cccc(NS(=O)(=O)c3ccc(Cl)cc3)c2O[C@H]1CN(C)Cc1ccc(-c2ccccc2)cc1	-5	-0.026	34	84*
C[C@H]1CN([C@@H](C)CO)C(=O)c2cccc(NC(=O)CCCCCC(=O)Nc3ccccc3N)c2O[C@@H]1CN(C)CC1CC1	-1	0.17	124*	120*
COc1ccc(NC(=O)N(C)C[C@@H]2Oc3ncc(C#Cc4ccc(OC)c(OC)c4)cc3C(=O)N([C@H](C)CO)C[C@@H]2C)cc1	nt	0.23	104*	nt
Cc1cc(C(F)(F)F)nc(SCC(=O)Nc2ccc(Cl)cc2)n1	0	nt	-3	-1
Cc1ccc(S(=O)(=O)Nc2ccc3c(c2)CC(=O)N([C@@H](C)CO)C[C@H](C)[C@H](CN(C)CC2CCCCC2)O3)cc1	-1	-0.31	17	102*
CC1CC(=O)C2=C(CCC34OC23C(=O)c2cccc(O)c2C4O)C1 (configuration not stated)	-2	-0.41	-9	100*
C[C@H]1CN([C@@H](C)CO)C(=O)c2cc(NC(=O)Nc3ccccc3)ccc2O[C@@H]1CN(C)Cc1ccc(C(F)(F)F)cc1	1	0.16	25	?
C[C@@H]1CN([C@@H](C)CO)C(=O)c2cccc(NC(=O)Nc3ccccc3)c2O[C@H]1CN(C)Cc1ccc(C(F)(F)F)cc1	-6	-0.053	70	88*
C[C@H](CO)N1C[C@H](C)[C@@H](CN(C)CC2CCCCC2)Oc2ccc(NC(=O)Nc3ccc(F)cc3)cc2C1=O	1	-0.061	9	-3
Cc1nn(CC(=O)Nc2ccc(F)cc2)c(C)c1[N+](=O)[O-]	1	nt	4	-2
C[C@H]1CN([C@@H](C)CO)C(=O)c2cc(NC(=O)Nc3ccc4c(c3)OCO4)ccc2O[C@H]1CN(C)Cc1ccncc1	2	0.018	-11	95*
O=c1c2ccccc2ncn1Cc1ccc(F)cc1	nt	nt	-9	nt
C[C@@H]1CN([C@H](C)CO)C(=O)Cc2cc(NC(=O)Nc3ccc4c(c3)OCO4)ccc2O[C@H]1CN(C)CC1CC1	1	-0.14	128*	-3
C[C@@H]1CN([C@@H](C)CO)C(=O)c2cccc(NC(=O)c3nc4ccccc4s3)c2O[C@H]1CN(C)Cc1ccc(C(=O)Nc2ccccc2N)cc1	-1	-0.43	56	118*
O=C(Cc1c[nH]c2ccccc12)NCc1ccccc1	nt	nt	-15	nt
Cc1cc(O)cc(Oc2cc(C)cc(O)c2O)c1	-1	0.11	-9	61
COc1ccc(-c2cc(=O)c3ccccc3o2)cc1	nt	-0.19	10	23
CC(C)(C)C1CCc2c(sc(NC(=O)COc3ccc(Cl)cc3)c2C(N)=O)C1 (configuration not stated)	nt	nt	nt	89*
C[C@@H]1CN([C@H](C)CO)C(=O)Cc2cc(NS(=O)(=O)c3ccccc3)ccc2O[C@H]1CN(C)Cc1ccc(Cl)c(Cl)c1	0	-9.8	30	111*
COc1cc(C(Nc2ccccn2)c2cc(Cl)c3cccnc3c2O)cc(I)c1O (configuration not stated)	nt	nt	nt	25
